Shown are actives, neighbours in structure and some others; about 10% of the full set was active somewhere.
JMJD2A Tudor: JMJD2A Tudor domain (human) inhibition; O75164; AlphaScreen JMJD2A-Tudor / H3K4me3 peptide binding; Potency, µM (highest dose often 114 µM), most hits filed as inhibitors; 4.4% of 390,000 active; AID 504339; further: nearly all actives have a fitted effect of over 50% in size
CtBP-E1A inh: CtBP/E1A binding inhibition; AlphaScreen GST-E1A/His-CtBP binding, 1536-well; active compounds read low; activity change, % (no concentration beside the values); 0.49% of 340,000 active; in the data active means activity change below about -65%; inconclusive means mostly about -30% to -63%
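AlphaScreen with 125 nM GST-E1A and 125 nM His-CtBP (5X stocks) in Tris pH 8.0, 300 mM NaCl, BSA, Tween 20, TCEP. Compounds preincubated 2 h at 37 deg C, then glutathione donor/nickel acceptor beads added for 1 h at 37 deg C in dark.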
G9a block: inhibitors of human histone lysine methyltransferase G9a; Q96KQ7; G9a H3K9 monomethylation, AlphaScreen, 2 h; Potency, µM (titrated, usually from 102 µM), most hits filed as inhibitors; 8.8% of 350,000 active; AID 504332; further: nearly all actives have a fitted effect of over 75% in size
Target sequence (Q96KQ7 913-1193 limits assumed): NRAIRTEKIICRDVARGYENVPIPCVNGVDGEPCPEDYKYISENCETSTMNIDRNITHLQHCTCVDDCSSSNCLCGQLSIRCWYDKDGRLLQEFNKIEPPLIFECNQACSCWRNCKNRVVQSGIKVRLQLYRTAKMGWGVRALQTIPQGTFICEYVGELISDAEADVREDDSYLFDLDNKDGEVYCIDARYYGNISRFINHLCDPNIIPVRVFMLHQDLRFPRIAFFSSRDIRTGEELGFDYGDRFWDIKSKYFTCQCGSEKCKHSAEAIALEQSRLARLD
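G9a (20 nM) preincubated 15 min RT with compounds, then 500 nM biotinylated H3K9 peptide and 20 uM SAM added; 2 h RT reaction. Monomethyl-H3K9 product detected by AlphaScreen with anti-H3K9me1 antibody, streptavidin donor and anti-rabbit IgG acceptor beads.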
Six1-Eya2 blk: inhibitors of human Six1/Eya2 interaction; 0.56% of 360,000 active; AID 651725; AlphaScreen GST-Six1/His-Eya2 binding, biochemical; active compounds read low; Q15475+O00167; activity change, % (concentration not given with the values); in the data active means activity change below about -65%; inconclusive means mostly about -30% to -63%
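GST-Six1 + His-Eya2 (5X stock: 250/500 nM); Tris pH 8.0, 300 mM NaCl, 0.05% BSA, 0.02% Tween 20; GSH donor/Ni acceptor beads; 1 h 37 °C dark; AlphaScreen readout.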
BAZ2B block: inhibitors of human BAZ2B bromodomain. Potency, µM (titrated, usually from 114 µM), usual class: inhibitors. AID 504333. Q9UIF8. AlphaScreen BAZ2B-H3K14Ac peptide displacement. 4.4% of 360,000 active; further: nearly all actives have a fitted effect of over 60% in size
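AlphaScreen displacement: compounds (up to 110uM) incubated 30 min at room temperature with a preformed 50 nM BAZ2B/50 nM biotinylated H3K14Ac peptide complex in PBS pH 7.4 with Tween-20. Donor and acceptor beads at 10 ug/mL final added, 20 min light-protected before reading.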
HP1b chromo inh: HP1-beta chromodomain-methylated histone interaction inhibition; AlphaScreen HP1-beta / biotin-H3K9me3 peptide binding; P83916; Potency, µM (series often up to 114 µM), hits mostly inhibitors; 0.56% of 390,000 active; further: nearly all actives have a fitted effect of over 70% in size
Target sequence (P83916 whole entry, looked up): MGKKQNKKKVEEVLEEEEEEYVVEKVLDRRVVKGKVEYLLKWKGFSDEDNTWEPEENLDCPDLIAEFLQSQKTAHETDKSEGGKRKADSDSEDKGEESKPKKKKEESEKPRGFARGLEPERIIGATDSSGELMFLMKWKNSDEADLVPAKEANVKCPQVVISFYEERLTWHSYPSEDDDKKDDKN
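AlphaScreen: HP1-beta (50 nM) preformed 30 min with biotin-H3(1-18)K9me3 peptide (50 nM) in PBS pH 7.4, 0.01% Tween-20. Compound added for 30 min at RT, then streptavidin donor/nickel chelate acceptor beads (10 ug/mL) for 30 min.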
Hits are given with their value; . = inactive; ? = inconclusive; / = not tested or not shown; ! = not active in a repeat; [ ] = remark or other dose. Unless noted, the call rests on the fitted dose curve; in most records, active means well fitted inhibition curve with a large enough effect; inconclusive means small, poorly fitted or top-dose-only effect; inactive means no such curve, though single readings can be large or run the other way.

SMILES | JMJD2A Tudor | CtBP-E1A inh | G9a block | Six1-Eya2 blk | BAZ2B block | HP1b chromo inh
O=C(O)c1[nH]c2ccccc2c1C=NCc1ccccc1Cl | . | / | 56µM | . | . | .
COc1ccc2[nH]c(=O)c(CNc3ccc(C)cc3C)cc2c1 | . | . | 20µM | . | . | .
CCOC(=O)c1ccc(NC(=O)CCC(=O)N2CCSc3ccccc32)cc1 | . | / | . | / | . | .
Cc1csc(Nc2ccccc2)[n+]1C | . | . | ? | . | / | .
N#Cc1c(Nc2ccccc2)s[nH]c1=O | . | . | 12.6µM | . | . | .
Cc1oc(/C=N/NC(=O)CN(c2ccccc2Br)S(C)(=O)=O)cc1Br | ? | . | 71µM | . | ? | .
COc1ccc(-n2c(C)cc(/C=C3\C(=O)NN(c4ccccc4)C3=O)c2C)cc1 | . | . | . | . | . | .
O=S1(=O)N[C@H](Cc2ccccc2)COc2cccc(N3CCC[C@@H]3CO)c21 | / | . | / | . | / | /
COc1ccc2c(c1)C(C)=CC(C)(C)N2S(=O)(=O)c1ccc(C)cc1 | . | . | . | . | . | .
Cn1c(SCc2n[nH]c(=S)n2-c2ccccc2)nnc1-c1ccccc1 | 17.8µM | . | 8.91µM | . | . | .
COc1cc(/C=N/NC(=O)NC2CCCCC2)ccc1O | . | . | . | . | . | .
Cc1cc(C=C2C(=O)c3ccccc3C2=O)c(C)n1-c1cccc(C(=O)O)c1 | . | / | 40µM | . | ? | .
Cc1cc(Nc2ccc(C(C)C)cc2)nc(-n2nc(C)cc2C)n1 | ? | / | . | / | . | .
Cc1ccc(S[C@@H](CCN2CC[C@H](NC(=O)OCc3ccccc3)CCC2=O)c2ccccc2)cc1 | 25.1µM | / | / | . | . | .
O=[N+]([O-])c1ccc(N2CCN(c3ccc(O)cc3)CC2)cn1 | ? | . | 11.2µM | . | ? | ?
Cc1ccc(C(C)C)cc1OCC(=O)Nc1ccc(N2CCCCC2)cc1 | ? | . | 15.8µM | ? | 28.2µM | ?
Cc1cccc2cc3c(N)c(C(=O)N4CCOCC4)sc3nc12 | ? | . | ? | . | . | .
COCCCNC(=S)NNC(=O)c1ccccn1 | 20µM | -87 | . | -93 | 3.5µM | .
CCOc1ccccc1-n1c(CN2CCN(C(=O)c3ccco3)CC2)nc2ccccc2c1=O | . | . | 14µM | . | . | .
COc1ccccc1CN1CCC2(CC1)CCN(C(C)=O)CC2 | / | / | .[12.7 µM] | / | / | /
Nc1c(S(=O)(=O)c2ccccc2)c2nc3ccccc3nc2n1/N=C/c1cccc(O)c1 | . | -84 | . | -75 | . | .
COc1ccc(Cl)cc1S(=O)(=O)Nc1ccc2[nH]c(=O)[nH]c2c1 | . | / | ? | / | . | .
O=C(O)c1cc(NN=Nc2cccc([N+](=O)[O-])c2)cc([N+](=O)[O-])c1 | . | . | ? | . | ? | .
CCn1cc(C(=O)N2CCN(c3ccc(OC)cc3)CC2)c(=O)c2cc(S(=O)(=O)N3CCCCC3)ccc21 | . | / | 50µM | . | ? | .
O=C(CSc1nc2ccccc2s1)Nc1cc(C(=O)O)cc(C(=O)O)c1 | . | . | 25µM | . | . | .
SMILES | JMJD2A Tudor | CtBP-E1A inh | G9a block | Six1-Eya2 blk | BAZ2B block | HP1b chromo inh
CCOC(=O)C1C(=O)NC(SCC(N)=O)=C(C#N)C1c1ccccc1OCC (stereo not given) | ? | . | 20µM | . | . | .
Cc1cc(C)c(NC(=O)C2CCCCN2C)c(C)c1 (stereo not given) | . | . | 89.1µM | . | ? | .
NS(=O)(=O)c1ccc(NC(=O)C2Cc3ccccc3N2C(=O)c2ccccc2)cc1 (stereo not given) | . | / | .[12.7 µM] | / | . | .
CCOC(=O)c1nnn(-c2ccccc2)c1C | . | . | . | . | . | .
CCOC(=O)Nc1nc(-c2ccccc2)c(C(=O)c2ccccc2)s1 | . | . | . | . | . | .
CN(CCCOc1ccccc1Br)Cc1ccccc1 | . | . | . | . | . | .
CSc1ccccc1NC(=O)C1=CC(c2cccs2)=NS(=O)(=O)N1C | ? | . | 35µM | . | . | .
CC(=O)N1CCc2cc(C(=O)CN3CCN(c4cccc(Cl)c4)CC3)ccc21 | . | . | 22µM | . | . | .
COc1ccc(NC(=O)c2cc(-c3ccccc3)nc3c2cnn3C(C)C)cc1 | 79.4µM | . | .[2.33 µM] | ? | . | ?
CCOC(=O)C1CCCN(C(=S)Nc2ccc(Nc3ccccc3)cc2)C1 (stereo not given) | 56µM | . | 25µM | . | 35µM | ?
Cc1cc(-n2c(C)cc(C(=S)N3CCOCC3)c2C)ccc1Br | ? | . | 13µM | . | 45µM | ?
Cc1ccc(C)c(NC(=O)Nc2ccc3c(c2)OCO3)c1 | . | . | .[12.7 µM] | . | . | .
Cc1ccc(NC(=O)Cn2nnc(-c3nc(-c4ccncc4)no3)c2N)cc1 | . | / | . | / | . | .
COc1ccc(/C=N/n2cnc3c([nH]c4ccc(C)cc43)c2=O)cc1CN1CCCC1 | ? | / | ? | . | . | .
COc1ccccc1CNC(=O)Cn1c(-c2ccc(F)cc2)cc(C(C)=O)c1C | . | / | . | / | . | .
COc1cc(/C=C2/C(=O)CNC2=O)ccc1O | . | . | 45µM | . | . | .
Cc1ccc(-n2c(C)cc(/C=N/NC(=O)c3ccncc3)c2C)c(C)c1 | ? | . | ? | . | 44.7µM | .
Cc1c(Cl)cccc1NC(=O)Cc1cccs1 | . | . | / | . | . | .
O=C(O)c1ccc(/C=N/O)cc1 | . | . | / | . | . | .
COCCCNC(=O)CCCN1C(=O)CCn2nc(-c3cn(C)c4ccccc34)cc21 | . | / | . | / | . | .
Cc1cccc(CSCc2ccc(C(=O)O)o2)c1 | . | / | .[0.501 µM] | . | . | ?
Cc1ccc2[nH]c(CSc3nnc(NC(=O)c4ccccc4F)s3)cc(=O)c2c1 | . | / | . | / | . | .
CCOc1ccccc1Nc1nnc(SCC(=O)Nc2nc(-c3ccc(OC)cc3)cs2)s1 | ? | . | 8.91µM | . | . | .
COc1cc(/C=N/NC(N)=O)ccc1OC(=O)c1ccc(C)cc1 | / | / | . | / | . | /
Cc1ccnc(SCC(=O)c2cc3ccccc3o2)n1 | . | . | 44.7µM | . | . | .
CC(C)c1ccc(NC(=O)CN2C=NS(=O)(=O)c3ccccc32)cc1 | . | / | . | / | . | .
O=C(NNc1ccc([N+](=O)[O-])cc1)C1CC1c1ccccc1 (stereo not given) | . | . | 10µM | . | . | .
COc1ccc(C2C3=C(CC(C)(C)CC3=O)N(CC(=O)O)C3=C2C(=O)CC(C)(C)C3)cc1OC | . | . | 70.8µM | . | . | .

Bioassay records (PubChem BioAssay)
